# Measured values reported in PubChem BioAssay.
# Results filed as inconclusive are left out. Activity calls are given as the source filed them.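 The calls were made as follows, unless noted: active = viability at or below 27.92% in each of two runs, the all-compound median minus 4 SD; inconclusive = no clear call, values can overlap the other calls; inactive = the rest.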
# How the values were obtained:
# [1] = reducers of endogenous Her2 protein level, primary screen, SKBR3 breast tumor cells, AlphaScreen, ATP viability (AID 461;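 active = Her2 level under about 52% in both replicate screens, with viability over 70% of control, limit read from the data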;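 as to Her2 level: lower value means less Her2 protein in the cells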;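 as to viability: percent of carrier control wells set as 100% viability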); conditions: 18-24 h, measured here: SKBR3 viability, ATP luminescence, at 10 µM
# [2] = target: Receptor tyrosine-protein kinase erbB-2 (Homo sapiens) (UniProt P04626); assay: as above; conditions: 18-24 h, at 10 µM, stronger effect = lower value
# [3] = SK-BR-3 cell growth inhibitors, pilot screen, 24 h, human (AID 572;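 active = viability at or below 10% of carrier control in both of two separate runs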;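 also: compound exposure lasted between 18 and 24 h rather than exactly 24 h; 100% = carrier-treated control wells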); conditions: SK-BR-3 viability, CellTiter-Glo luminescence, at 10 µM, stronger effect = lower value
# [4] = HUVEC growth inhibition – cell-based, human, primary screen (AID 575;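 active = viability at or below 30% in both replicate assays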;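 also: 100% = median of untreated cell wells with 0.1% DMSO on each plate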); conditions: HUVEC proliferation, CellTiter-Glo luminescence, 72 h; at 10 µM; stronger effect = lower value
# [5] = growth inhibitors of H69AR lung tumor, primary screen, human, duplicate replicates (AID 580;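 active = viability at or under a set limit in both replicates, limit being median viability minus 3 SD, cut at about 48% in these data, passing the limit was not always enough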;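 also: 100% = mean luminescence of untreated wells and 0% = no signal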); conditions: H69AR lung tumor cells viability, ATP luminescence, 72 h; at 10 µM; stronger effect = lower value
# [6] = reversal of MRP1-mediated doxorubicin resistance, pilot screen, H69AR cells, doxorubicin co-treatment (AID 601;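 active = viability loss from added drug above about 55%, and viability with drug at most 40%, in both replicates, limit read from the data, passing the limit was not always enough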); conditions: CellTiter-Glo, 72 h, at 10 µM; for differential viability (reversal): stronger effect = higher value
# [7] = 384-well plate pilot, post-Golgi transport modulator project, inhibition of yeast transport mutant growth (AID 636; in the data active = inhibition above about 31%); conditions: absorbance 615 nm, about 18 h, stronger effect = higher value
# [8] = growth suppression of yeast trafficking mutant, preliminary HTS, modulators of trafficking downstream of Golgi apparatus project, 1536-format plate, OD 615 nm (AID 637; in the data active = inhibition above about 30%); conditions: yeast transport mutant growth, absorbance 615 nm, 18 h; stronger effect = higher value
# [9] = OD615 S. cerevisiae growth inhibition, permissive medium, pilot counter-assay, permissive growth control for S. cerevisiae lifespan shortening project (AID 705;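 active = growth inhibition above 25% in both replicates, a cutoff set 3 SD above the mean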); conditions: OD615, 24 h, at 10 µM, stronger effect = higher value
# [10] = Restrictive medium S. cerevisiae growth inhibition, OD615, pilot screen of yeast lifespan reduction project, restrictive growth control (AID 706;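 active = growth inhibition above a set limit, 3 SD over mean compound inhibition, in both replicates, cut at about 43% in these data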;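 also: modified DeaD lifespan yeast strain shifted to restrictive glucose medium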); conditions: OD615, 48 h, at 10 µM, stronger effect = higher value
# [11] = viability gain of MRP-1-high H69AR cells under doxorubicin, pilot screen, MRP-1 activator project, CellTiter-Glo, duplicate (AID 807;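 active = viability increase at or above a cutoff of the median across tested compounds plus 3 SD, cut at about 8.5% in these data, passing the limit was not always enough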;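 also: compound pretreatment 18-22 h then 72 h combined with doxorubicin; 0% = doxorubicin alone and 100% = vehicle without doxorubicin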); conditions: H69AR viability with doxorubicin, CellTiter-Glo luminescence; at 10 µM; stronger effect = higher value
# [12] = growth suppression of beta-catenin knockout HCT116, pilot screen, human colon tumor cells (AID 823;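 active = cell viability at or below a set limit in both duplicate runs, the limit being the all-compound median minus 4 SD, cut at about 23% in these data, passing the limit was not always enough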;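 also: 0% = wells killed by 20 µM Hyamine and 100% = untreated DMSO cell wells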); conditions: CellTiter-Glo, 60 h, at 10 µM, stronger effect = lower value
# [13] = growth suppression of PTEN-deleted HCT116, pilot screen, cell-based, HCT116 clonal line, CellTiter-Glo (AID 824); conditions: 60 h, at 10 µM, stronger effect = lower value;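 also: 0% = 20 µM Hyamine control and 100% = vehicle cell control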
# [14] = inhibitors of the yeast RAM network, pilot screen, dse1pr::URA3 reporter, 5-FOA selection (AID 869;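 active = inhibition over a set limit, the all-compound mean plus 3 SD, in both replicate runs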;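 also: 0% = DMSO wells with no growth and 100% = 10 µM 1-NA-PP1 with full growth; RAM network block rescues cells from 5-FOA so hits raise OD615 growth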); conditions: S. cerevisiae dse1pr::URA3 5-FOA growth, OD615, 2 d; at 10 µM; stronger effect = higher value; strain carries analog-sensitive mutant Cbk1 kinase
# [15] = RAM signaling pathway blockade in yeast – S. cerevisiae, Pdr1DBD-CYC8 efflux-inhibited sensitized strain, primary screen (AID 1298;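 active = RAM network inhibition above 8.4% in each of two replicates, 3 SD over the compound average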;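 also: 0% = DMSO untreated cells without growth and 100% = 10 µM 1-NA-PP1 full growth; higher means more yeast growth rescued from 5-FOA killing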); conditions: S. cerevisiae cbk1-as DSE1-URA3 strain, 5-FOA growth OD615, 2 d; at 50 µM; stronger effect = higher value
# [16] = H69AR cells + 2 uM doxorubicin, measured here: viability with 2 uM doxorubicin, stronger effect = lower value
# [17] = H69AR cells, compound alone cytotoxicity
# Sequence of Receptor tyrosine-protein kinase erbB-2 (Homo sapiens) (P04626 whole entry, looked up): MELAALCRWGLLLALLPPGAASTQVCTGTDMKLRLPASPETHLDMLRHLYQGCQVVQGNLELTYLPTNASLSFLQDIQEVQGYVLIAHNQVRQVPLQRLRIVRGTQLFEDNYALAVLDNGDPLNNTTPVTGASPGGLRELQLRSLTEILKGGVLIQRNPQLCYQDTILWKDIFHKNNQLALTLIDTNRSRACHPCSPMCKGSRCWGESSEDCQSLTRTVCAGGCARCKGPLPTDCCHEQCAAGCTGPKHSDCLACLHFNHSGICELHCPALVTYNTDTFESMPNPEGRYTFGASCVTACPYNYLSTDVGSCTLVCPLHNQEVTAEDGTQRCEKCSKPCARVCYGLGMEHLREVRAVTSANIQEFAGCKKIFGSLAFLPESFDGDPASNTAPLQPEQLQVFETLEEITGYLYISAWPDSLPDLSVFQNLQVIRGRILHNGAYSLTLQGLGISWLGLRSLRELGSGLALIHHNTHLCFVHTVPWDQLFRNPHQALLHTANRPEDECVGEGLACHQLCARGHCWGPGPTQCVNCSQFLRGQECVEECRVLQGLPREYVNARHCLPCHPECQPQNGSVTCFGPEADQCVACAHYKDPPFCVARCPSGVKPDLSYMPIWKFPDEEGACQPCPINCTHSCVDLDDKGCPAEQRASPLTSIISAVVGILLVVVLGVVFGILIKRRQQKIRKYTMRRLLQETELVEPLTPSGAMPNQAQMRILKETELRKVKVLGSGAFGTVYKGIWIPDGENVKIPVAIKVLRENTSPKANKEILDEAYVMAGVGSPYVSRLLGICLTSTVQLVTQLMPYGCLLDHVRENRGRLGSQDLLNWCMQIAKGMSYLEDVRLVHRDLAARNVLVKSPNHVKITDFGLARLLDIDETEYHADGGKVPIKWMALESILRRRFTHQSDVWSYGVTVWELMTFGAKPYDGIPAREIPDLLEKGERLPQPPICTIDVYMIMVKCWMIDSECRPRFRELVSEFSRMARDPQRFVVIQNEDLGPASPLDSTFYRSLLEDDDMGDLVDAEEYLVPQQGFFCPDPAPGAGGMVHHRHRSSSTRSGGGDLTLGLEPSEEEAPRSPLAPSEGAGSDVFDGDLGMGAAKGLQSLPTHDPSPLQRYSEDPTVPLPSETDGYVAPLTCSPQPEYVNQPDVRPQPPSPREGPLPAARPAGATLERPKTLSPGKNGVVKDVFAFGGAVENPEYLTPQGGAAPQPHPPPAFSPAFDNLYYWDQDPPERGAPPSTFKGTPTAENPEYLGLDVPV
Compound,viability [1] [%],Her2 level [2],viability [3],viability [4],viability [5],differential viability (reversal) ([6]; H69AR cells + 2 uM doxorubicin),"viability [6, 16] [%]","viability [6, 17] [%]",inhibition [7],inhibition [8],growth inhibition [9],growth inhibition [10],viability increase [11],viability [12],viability [13],inhibition [14],RAM network inhibition [15]
CCOC(=O)CN1CC23C=CC(O2)C(C(=O)Nc2ccc(C(C)=O)cc2)C3C1=O (stereo not given),87,101% (inactive),87% (inactive),101% (inactive),96.4% (inactive),2.38% (inactive),94,96.4,-1.07% (inactive),2.67% (inactive),-5.7% (inactive),2.56% (inactive),-1.78% (inactive),102% (inactive),94.2% (inactive),1.26% (inactive),1.41% (inactive)
COC(=O)CN1C(=O)C(O)(CC(=O)c2ccc(Cl)cc2)c2ccccc21 (stereo not given),87.5,88.5% (inactive),87.5% (inactive),94.4% (inactive),70.5% (inactive),-21.3% (inactive),91.8,70.5,-6.8% (inactive),5% (inactive),-0.49% (inactive),-8.47% (inactive),-3.44% (inactive),87.3% (inactive),91.5% (inactive),1.81% (inactive),0.35% (inactive)
CCOC(=O)N1CCC(NC(=O)CN2C(=O)CCSc3ccccc32)CC1,96.5,97.5% (inactive),96.5% (inactive),87.5% (inactive),93.1% (inactive),-3.45% (inactive),96.6,93.1,-1.87% (inactive),-1.15% (inactive),5.44% (inactive),-4.73% (inactive),1.02% (inactive),106% (inactive),101% (inactive),2.65% (inactive),-0.42% (inactive)
COc1ccc(NC(=O)CN(c2ccc(C(C)C)cc2)S(=O)(=O)c2c(C)noc2C)cc1OC,90.5,99% (inactive),90.5% (inactive),58.7% (inactive),84.9% (inactive),-6.37% (inactive),91.3,84.9,1.41% (inactive),-2.17% (inactive),-14.5% (inactive),-5.8% (inactive),-3.99% (inactive),94.5% (inactive),90.8% (inactive),3.67% (inactive),3.37% (inactive)
CC12CN3CC(C)(CN(C1)C3c1ccc(Cl)cc1Cl)C2=O (stereo not given),97,102% (inactive),97% (inactive),101% (inactive),80.9% (inactive),-7.23% (inactive),88.2,80.9,-2.67% (inactive),-3% (inactive),-17.2% (inactive),-1.12% (inactive),-2.71% (inactive),93.4% (inactive),95.3% (inactive),1.56% (inactive),-0.11% (inactive)
Cc1c(NC(=O)c2noc3c2CCc2ccccc2-3)c(=O)n(-c2ccccc2)n1C,95.5,97.5% (inactive),95.5% (inactive),102% (inactive),99.7% (inactive),-5.54% (inactive),105,99.7,-5.73% (inactive),-7.21% (inactive),-3.5% (inactive),6.45% (inactive),-0.3% (inactive),101% (inactive),102% (inactive),1.05% (inactive),4.92% (inactive)
O=C(O)c1ccc2c(c1)C(=O)N(c1ccc(Cl)cn1)C2=O,98,111% (inactive),98% (inactive),105% (inactive),87.2% (inactive),-0.91% (inactive),88.2,87.2,-5.47% (inactive),0.33% (inactive),-12.8% (inactive),-10.8% (inactive),-2.33% (inactive),102% (inactive),96.2% (inactive),1.22% (inactive),-0.74% (inactive)
COC(=O)c1oc2ccc(Br)cc2c1NC(C)=O,94,81% (inactive),94% (inactive),96.1% (inactive),98.2% (inactive),3.47% (inactive),94.7,98.2,-4% (inactive),1.33% (inactive),-7.17% (inactive),0.76% (inactive),1.21% (inactive),102% (inactive),98.4% (inactive),0.08% (inactive),2.66% (inactive)
CC1CCN(c2oc(-c3ccccc3F)nc2C#N)CC1,82,95% (inactive),82% (inactive),78.7% (inactive),92% (inactive),7.56% (inactive),84.5,92,-2.27% (inactive),2.79% (inactive),-14.9% (inactive),-13.1% (inactive),0.34% (inactive),89.4% (inactive),88.9% (inactive),0.425% (inactive),2.79% (inactive)
COc1ccc(S(=O)(=O)Cc2ccc(C(=O)NCCc3ccc(S(N)(=O)=O)cc3)o2)cc1,94.5,114% (inactive),94.5% (inactive),91.6% (inactive),91.7% (inactive),12.1% (inactive),79.6,91.7,-4.13% (inactive),-2.67% (inactive),-0.09% (inactive),-4.47% (inactive),0.71% (inactive),102% (inactive),99.1% (inactive),0.71% (inactive),0.1% (inactive)
